From PubChem
Only some compounds are listed: those with a hit (about 5.8% of all), similar ones and a draw of the others.
12-LOX inh – inhibitors of human 12S-lipoxygenase ALOX12; P18054; purified 12hLO, xylenol orange hydroperoxide absorbance; Potency, µM (series often up to 108 µM), for inactives: at the highest dose activity change, negative = inhibition, usual class: inhibitors; 580,000 tested, 1.1% active; note: % is set by controls: 0 for no effect and ±100 for the full control effect
Target sequence (P18054 whole entry, looked up): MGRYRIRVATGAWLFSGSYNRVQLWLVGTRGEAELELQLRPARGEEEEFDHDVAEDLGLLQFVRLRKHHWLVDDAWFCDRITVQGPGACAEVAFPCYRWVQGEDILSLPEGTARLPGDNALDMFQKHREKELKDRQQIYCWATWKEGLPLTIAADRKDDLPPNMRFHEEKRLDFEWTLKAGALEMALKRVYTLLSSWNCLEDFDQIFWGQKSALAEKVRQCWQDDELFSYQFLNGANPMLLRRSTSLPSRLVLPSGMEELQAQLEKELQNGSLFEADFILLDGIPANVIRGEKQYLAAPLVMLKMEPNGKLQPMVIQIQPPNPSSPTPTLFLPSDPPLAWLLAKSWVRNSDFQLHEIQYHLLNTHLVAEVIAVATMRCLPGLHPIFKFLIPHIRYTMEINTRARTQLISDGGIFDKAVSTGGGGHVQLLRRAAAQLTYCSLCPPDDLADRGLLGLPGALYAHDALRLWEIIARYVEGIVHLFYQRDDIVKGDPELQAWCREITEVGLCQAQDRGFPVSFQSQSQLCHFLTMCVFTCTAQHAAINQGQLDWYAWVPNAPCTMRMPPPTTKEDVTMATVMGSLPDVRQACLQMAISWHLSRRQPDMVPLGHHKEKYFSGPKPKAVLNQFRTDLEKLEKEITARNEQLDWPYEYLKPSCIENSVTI
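Purified human 12hLO (150 nM final) in 25 mM Hepes, 0.01% Triton X-100, pH 7.0 was preincubated 15 min at room temperature with compound. Then 40 uM arachidonic acid was added, 30 min. Hydroperoxide was read by Fe-XO absorbance ratio 573/405 nm.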
SW480 rerep – induces DNA re-replication in SW480 colon adenocarcinoma cells | SW480 DNA re-replication, Hoechst DNA content imaging, 48 h | Potency, µM (doses to about 46.1 µM), for inactives: at the top dose re-replication activation, actives largely listed as activators | 340,000 tested, 1.8% active | AID 624297; note: % of control where 0% means no effect; nearly all actives have a fitted effect of over 55% in size
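SW480 cells exposed to compounds for 48 hr at 37 C, 5% CO2, then Hoechst-stained 40 min. Nuclear DNA content imaged by fluorescence scanning (405 nm excitation, 500-530 nm emission); re-replication scored as increased high-intensity nuclei.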
KB-V1 MDR tox – KB-V1 MDR subline cytotoxicity; Potency, µM (doses to about 46.1 µM), actives largely listed as cytotoxic; 400,000 tested, 3.4% active; KB-V1 MDR cells viability, CellTiter-Glo, 72 h; note: % is set by controls: 0 for no effect and ±100 for the full control effect; nearly all actives have a fitted effect of over 60% in size
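Cytotoxicity via CellTiter-Glo luminescence after 72 h compound exposure at 37 degrees C. Cells: drug-selected KB-V1 line, DMEM phenol-red free plus 10% FBS. Compounds tested at multiple concentrations; normalized data fitted to concentration-effect curves.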
PINK1 expr mod – modulators of PINK1 expression; PINK1 immunofluorescence, high-content cytometry, 24 h; Potency, µM (doses to about 76.6 µM), for the others: at the top dose activation (PINK1 increase), most hits filed as activators; 410,000 tested, 0.2% active; AID 624263; active = well fitted activation curve with a large enough effect; inconclusive = small, poorly fitted or top-dose-only effect; cell line not stated here; note: % of control where 0% means no effect; nearly all actives have a fitted effect of over 65% in size
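Measures PINK1 amount and localization on or inside mitochondria by immunofluorescence. Stable cells get compounds at 5 concentrations for 24 hours before fixation and staining; CCCP controls included.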
MCF10A rereplic – DNA re-replication induction in MCF 10a cells. 350,000 tested, 2.9% active. MCF 10A DNA re-replication, Hoechst nuclear intensity, 48 h. Potency, µM (highest dose often 46.1 µM), for inactives: at the highest dose activity, positive = re-replication, hits mostly activators; note: % of control where 0% means no effect; nearly all actives have a fitted effect of over 50% in size
KB-3-1 cytotox – kills parental KB-3-1 adenocarcinoma cells | KB-3-1 viability, CellTiter-Glo ATP luminescence, 72 h | Potency, µM (top dose mostly 46.1 µM), most hits filed as cytotoxic | 400,000 tested, 1.4% active; note: % is set by controls: 0 for no effect and ±100 for the full control effect; nearly all actives have a fitted effect of over 60% in size
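Here the drug-naive KB-3-1 line serves as comparator for MDR sub-line selectivity; cells received compound titrations, 72 h at 37 °C, then CellTiter-Glo readout.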
Numbers without * were called inactive; i = inactive; u = inconclusive; x = no result given; ! = repeats disagree; [ ] = remark or other dose. Unless noted, calls come from the whole dose curve; as a rule, active = well fitted curve in the direction sought with a large enough effect; inconclusive = small, poorly fitted or top-dose-only effect, or another doubt; inactive = no such curve, though single readings can be large; an effect the other way counts as inactive or inconclusive. Potency is the fitted concentration of half-maximal effect.

SMILES	12-LOX inh	SW480 rerep	KB-V1 MDR tox	PINK1 expr mod	MCF10A rereplic	KB-3-1 cytotox
O=C(CC1Nc2ccccc2NC1=O)Nc1cc(Cl)cc(Cl)c1 (configuration not stated)	25%	1.8µM*	i	8.9µM*	u	i
O=C1NC(Cc2ccccc2)c2nc3ccc(F)cc3c(=O)n2-c2cc3ccccc3cc21 (configuration not stated)	-39%	x	21µM*	8%	x	u
COc1ccc(Cc2nc3nccc(-c4cc(OC)c(OC)c(OC)c4)n3n2)cc1	44%	x	x	x	x	x
c1ccc2c(c1)OCCOCCOCCOCCOCCOc1ccccc1OCCOCCOCCO2	-2%	u	5.2µM*	u	u	5.2µM*
O=C(C1=C[C@@H](c2ccccc2)C[C@@H](OCc2ccc(CO)cc2)O1)N1CCN(Cc2ccc3c(c2)OCO3)CC1	4%	u	u	1%	u	10µM*
O=C(Nc1cn[nH]c1)C1CCN(c2ccc(C(F)(F)F)cn2)CC1	-3%	x	x	x	x	x
COc1ccc(C(=O)CC(=O)c2ccccc2)cc1	0%	2.9µM*	u	1%	2%	i
CN(C)C[C@@H]1CN(c2ccncn2)C[C@H]1NC(=O)c1cnco1	-4%	x	x	x	x	x
N#CC(C#N)=C(N)/C(C#N)=C/c1cc(O)c(O)c(O)c1	5µM*!	-2%	i	3%	-40%	i
Cc1ccc(S(=O)(=O)Nc2cc(C)cc(CCNC=O)c2C)cc1	u	1%	18µM*	3%	-3%	i
Cc1c(C(=O)O)cccc1-c1ccc(/C=N/Nc2ccc(Br)cc2)o1	45µM*	5%	i	-2%	18µM*	u
Cc1csc(CNc2ncnc3ccc(-c4ccc5c(c4)OCO5)cc23)c1	u	u	i	26%	u	u
COc1ccc(C(=O)c2sc(NC(C)C)nc2N)cc1OC	-13%	0%	u	0%	u	u
COc1ccc(C(=O)NC(=S)NC(C)C)cc1Br	4µM*	u	i	u	7%	i
C=CCc1cc(CNC)cc(OC)c1OCC	5%	x	x	x	x	x
COc1cccc(-n2nnnc2SCC(=O)NC2CCCCC2)c1	7%	2%	i	-2%	9%	i
CC(CCc1ccccc1)NC(=O)CSc1nc2cc(Cl)ccc2s1 (configuration not stated)	9%	x	x	x	x	x
O=C(Nc1cccc2ncccc12)c1ccc(-c2ccc(Br)cc2)o1	u	0%	10µM*	0%[38.3 µM]	1%	i
CN[C@H]1CC[C@@H](c2ccc(Cl)c(Cl)c2)c2ccccc21	u	u	21µM*!	x	u	u
CN=c1sc2ccccc2n1CC(O)COc1ccccc1 (configuration not stated)	22%	3%	15µM*	10%	20%	i
N#CC1=C(N)OC2=C(C(=O)CC(c3ccccc3)C2)C1c1ccc(Br)cc1 (configuration not stated)	11µM*	x	x	x	x	x
Cc1ccccc1OCCC(=O)N1CCN(S(=O)(=O)c2ccc(F)cc2)CC1	283%	16%	x	0%	5%	x
CC(=O)c1c(C)[nH]c(C2=NNC(=NCc3ccccc3)SC2)c1C	-23%	2%	i	0%	-1%	i
Cn1nc(C(=O)Nc2ccnn2Cc2ccccc2Cl)c2ccccc2c1=O	22%	x	x	x	x	x
Cc1ccc(Nc2c(-c3ccccn3)nc3ccc(C)cn23)cc1	0%	21µM*	u	u	12%	u
SMILES	12-LOX inh	SW480 rerep	KB-V1 MDR tox	PINK1 expr mod	MCF10A rereplic	KB-3-1 cytotox
CCNc1c(NC(=O)Cc2ccc(F)cc2)c(=O)oc2ccccc12	-5%	x	x	x	x	x
CCC(=O)N1Cc2ccccc2CC2(CCN(Cc3cccnc3)C2)C1 (configuration not stated)	6%[6.33 µM]	x	x	x	x	x
CCN1C=C(Cc2ccc(F)cc2)C2=C(C1)C(c1ccc(F)cc1)C(C#N)=C(N)O2 (configuration not stated)	u	u	16µM*	10%	u	u
O=[N+]([O-])c1ccc(N/N=C/c2cn(-c3ccccc3)nc2-c2ccccc2)cc1	-4%	10µM*	u	11%	1.6µM*	i
NNC(=O)c1oc2nc(-c3cccs3)cc(-c3ccco3)c2c1N	-3%	x	x	x	x	x
CCOC(=O)c1[nH]c2ccccc2c1NC(=O)c1ccc(S(=O)(=O)N2CCCCC2)cc1	-7%	6%	i	5%	23µM*	i
COc1cc(/C=C2\NC(=O)NC2=O)cc(Br)c1OC	-1%	0%	5.8µM*	-1%	-15%	u
COc1ccc(CC(=O)OC(C)C(=O)c2ccc(C)cc2)cc1Br (configuration not stated)	-3%	x	x	x	x	x
COc1ccc(OC)c(NC(=O)CC2SC(=Nc3ccccc3)N(CCc3ccccn3)C2=O)c1 (configuration not stated)	20%	1%	i	-1%	0%	i
N#C/C(=C\c1c(N2CCCCC2)nc2ccccn2c1=O)C(=O)NCc1ccco1	1%	7%	2.9µM*	8%	-33%	u
CC1=CC(C)(C)N2C(=O)C3(SCC(=O)N3c3ccc(F)cc3)c3cc(C)cc1c32 (configuration not stated)	7%	13%	16µM*	u	8%	u
CC(=O)c1ccc(NC(=O)[C@@]2(CC(=O)O)CC(c3ccc(C)cc3)=NO2)cc1	-23%	x	x	x	x	x
COc1ccc(CCNC(=O)C2CCN(S(=O)(=O)N3CC(C)CC(C)C3)CC2)cc1OC (configuration not stated)	13%	5%	21µM*	2%[38.3 µM]	5%	i
CCOC(=O)C(NC(=O)/C=C/c1cc(Cl)c(OCC)c(OC)c1)C(=O)OCC	6%	x	x	x	x	x
COc1ccc(CN(C)C(C)C(=O)Nc2ccc([N+](=O)[O-])cc2Cl)cc1OC (configuration not stated)	-4%	u	5.2µM*	1%	18%	i
CC1=C(C)/C(=N\OS(=O)(=O)c2ccc(C)cc2)C=CC1=O	u	5.2µM*	u	-1%	u	u
O=C(c1ccc(F)cc1)N1CCC(c2nn(-c3ccc(F)cc3)c(=O)[nH]2)CC1	21%	x	x	x	x	x
CCc1ccc2c(c1)-c1ccccc1S(=O)(=O)N2CC(=O)NCc1ccncc1	4%	x	x	x	x	x
